Laboratory results taken from PubChem BioAssay (NCI).
About 83,000 compounds went through this panel and 20% of them were active in at least one assay; those are over-represented in the sample as a whole.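 Growth was measured after 48 h exposure to one concentration of compound in 96-well plates. Values under 10 count as active.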 Unmarked numbers belong to inactive results. Calls of active or inactive are those of the source.

What follows are compounds tested on MDA-MB-231 breast (assay: NCI-60 one-dose screen, 48 h (100 = growth as untreated, 0 = no growth, -100 = all killed)). Settings: 10 µM unless noted.

Going from `COc1cc(/C=C\c2cc(OC)c(OC)c(OC)c2)cc(N/C=C\C(=O)c2cc(OC)c(OC)c(OC)c2)c1OC` to `COc1ccc(/C=C\c2cc(OC)c(OC)c(OC)c2)cc1OCC(=O)Nc1nc2ccc(F)cc2s1`, the growth rises from 42.7% to 46.7%.

Going from `O=[N+]([O-])c1ccc(OP(=O)(CCl)N(CCCl)CCCl)cc1` (stereo not drawn) to `O=C(Nc1ccc([N+](=O)[O-])cc1)C(Cl)(Cl)Cl`, the growth falls from 124% to 95%.

Going from `O=C1CC2(CC3(Cl)C(Cl)=C(Cl)C2(Cl)C3(Cl)Cl)C(=O)O1` (stereo not drawn) to `CCC1(C(C)C)C(=O)NC(=S)NC1=O`, the growth falls from 128% to 114%.

First: C[CH2][Sn]([Cl])([Cl])[CH2]C.Oc1ccccc1C=NCCN=Cc1ccccc1O
Second: CCN(CC)CCOC(=O)C(OC(C)C)(c1ccccc1)c1ccccc1
The growth of the first is higher: 107% for the first, 99.3% for the second.

First: C[N+]12CN3CN(CN(C3)C1)C2
Second: C[C@]12CC[C@@H]3c4ccc(Oc5nc(N6CC6)nc(N6CC6)n5)cc4CC[C@H]3[C@@H]1CCC2=O
The growth of the first is higher: 133% for the first, 74.5% for the second.

First: c1ccc(COc2ccc3[nH]cc(CCN(Cc4ccccc4)Cc4ccccc4)c3c2)cc1
Second: [Au+].[N-]=C=O.c1ccc(CN2[CH-]N(Cc3ccccc3)C(c3ccccc3)=C2c2ccccc2)cc1
The growth of the first is lower: 83.3% for the first, 86.4% for the second.

Going from `C[C@]12CC[C@H]3[C@@H](CC[C@]4(O)C[C@@H](O[C@@H]5O[C@H](CO)[C@@H](O[C@@H]6OC[C@@H](O)[C@H](O)[C@H]6O)[C@H](O)[C@H]5O)CC[C@]34C=O)[C@@]1(O)CC[C@@H]2C1=CC(=O)OC1` to `CC(C)CCC(=O)O[C@H]1CC[C@H]2[C@@H]3CCC4=CC(=O)CC[C@]4(C)[C@H]3CC[C@]12C`, the growth rises from 42.2% to 98.2%.

Compared with `COC1OC(CO)C(O)C(O)[CH]1[Hg][O]C(C)=O` (stereo not drawn), `C/C(=C\c1cc(C(F)(F)F)nn1CCNC(=O)OC(C)(C)C)[C@@H]1C[C@@H]2O[C@]2(C)CCC[C@H](C)[C@H](O)[C@@H](C)C(=O)C(C)(C)[C@@H](O)CC(=O)O1` is lower in growth: 81.9% for the first, 58.8% for the second.

Going from `OCc1ccc2c(c1)OCO2` to `CNC(=O)Oc1cccc(C(F)(F)F)c1`, the growth rises from 102% to 103%.

Going from `Nc1nnnc2nc[nH]c12` to `COc1ccc(C(=O)c2sc3nc4c(cc3c2N)N2CCC4CC2)cc1OC`, the growth rises from 14.5% to 66.9%.

Going from `CC1CCCC(C[N+](C)(C)C)C1=O` (stereo not drawn) to `CC(CC1CCCCC1)NCc1ccccc1` (stereo not drawn), the growth falls from 104% to 97.3%.

First: CCCCCCCOC(C(=O)OCCN(CC)CC)(c1ccccc1)c1ccccc1
Second: ClCCN(CCCl)Cc1ccc(Nc2ccnc3cc(Cl)ccc23)cc1
The growth of the first is higher: 82.5% for the first, 56.3% for the second.

Compared with `COc1ccc(/C=C\c2cc(OC)c(OC)c(OC)c2)cc1OCC(=O)Nc1nc2ccc(C(F)(F)F)cc2s1`, `CC[C@]12C=CCN3CC[C@]4(C(=C(C(=O)OC)C1)Nc1cc(OC)c(OC(C)=O)cc14)[C@@H]32` is higher in growth: 12.8% for the first, 19.7% for the second.

Going from `O=C1CCC2(O)[C@@H]3Cc4ccc(O)c5c4[C@]2(CCN3Cc2ccoc2)C1O5` (stereo partly drawn) to `COc1cc(NC(C)CCCNC2CN3CCC2CC3)c2ncccc2c1` (stereo not drawn), the growth falls from 106% to 55.1%.

`C=CCCCN=C=S` was tested, and the growth was 68.3%.

With `N#C[S-].[Au+].c1ccc(CN2[CH-]N(Cc3ccccc3)C(c3ccccc3)=C2c2ccccc2)cc1` the growth was -36% (active).
In the case of `COc1cc2c(cc1OCCCCCn1c(-c3ccco3)nc3ccccc31)N=C[C@@H]1CCCN1C2=O`, the growth is reported as 9.17% (active).
With `O=C(O)c1ccc([S-])cc1.[Au+].c1ccc(CN2[CH-]N(Cc3ccccc3)C(c3ccccc3)=C2c2ccccc2)cc1` the growth was -62.5% (active).
In the case of `N#C[Se]Cc1cc(-c2ccccc2)n(-c2ccc(S(N)(=O)=O)cc2)n1`, the growth is reported as -68.3% (active).
With `COc1cc2c(cc1OCCCCn1c(-c3cccs3)nc3ccccc31)N=C[C@@H]1CCCN1C2=O` the growth was -18.6% (active).
With `CC1=C(CCCNS(C)(=O)=O)C2=C(C)C3(CC3)[C@@](C)(O)C(=O)C2=C1` the growth was -3.41% (active).
In the case of `CN1C(=O)N[C@H]2[C@@H]3NC(=O)c4ccc(Br)n4[C@@H]3C[C@]21O`, the growth is reported as -28% (active).
For `COc1cc2c(cc1OCCCn1c(-c3ccccn3)nc3ccccc31)N=C[C@@H]1CCCN1C2=O`, the growth was 6.19% (active).
In the case of `CC(=O)OCC1O[C@@H]([S-])C(OC(C)=O)[C@H](OC(C)=O)[C@@H]1OC(C)=O.[Au+].c1ccc(CN2[CH-]N(Cc3ccccc3)C(c3ccccc3)=C2c2ccccc2)cc1`, the growth is reported as -29.4% (active).
